Experimental findings from PubChem BioAssay AID485341 (National Center for Advancing Translational Sciences (NCATS), 2010) are described below.

About 1,700 (0.52%) of roughly 330,000 compounds were called active. The sample holds actives, similar compounds and a random draw of the others, so the mix is not that of the screen. Values without a mark were called inactive. The call rests on the fitted dose curve; in most records, active means well fitted inhibition curve with a large enough effect; inconclusive means small, poorly fitted or top-dose-only effect; inactive means no such curve, though single readings can be large or run the other way.
Potency means the concentration at half of the fitted maximal effect.

The target of this experiment is Beta-lactamase (Escherichia coli (strain K12)) (UniProt P00811). Nature of the experiment: qHTS Inhibitors of AmpC Beta-Lactamase (assay without detergent). Further: nearly all actives have a fitted effect of over 20% in size.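 On activity change, negative = inhibition: plate controls were no compound for no effect and no enzyme for full effect.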 Particulars: AmpC nitrocefin hydrolysis, absorbance 480 nm, 0.0001% Triton; series mostly up to 57.1 µM; activity change, negative = inhibition: at the top concentration. The essentials: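 20 mM phosphate pH 7.0 + 0.01% (detergent screen) or 0.0001% Triton X-100; 5.3 nM AmpC reagent; cpd preinc 15 min RT; nitrocefin (800 uM stock) to start; A480 q20 s × 4 min; Activity was normalised to no-enzyme and no-compound control wells.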
Chain of Beta-lactamase (Escherichia coli (strain K12)) (P00811 whole entry, looked up): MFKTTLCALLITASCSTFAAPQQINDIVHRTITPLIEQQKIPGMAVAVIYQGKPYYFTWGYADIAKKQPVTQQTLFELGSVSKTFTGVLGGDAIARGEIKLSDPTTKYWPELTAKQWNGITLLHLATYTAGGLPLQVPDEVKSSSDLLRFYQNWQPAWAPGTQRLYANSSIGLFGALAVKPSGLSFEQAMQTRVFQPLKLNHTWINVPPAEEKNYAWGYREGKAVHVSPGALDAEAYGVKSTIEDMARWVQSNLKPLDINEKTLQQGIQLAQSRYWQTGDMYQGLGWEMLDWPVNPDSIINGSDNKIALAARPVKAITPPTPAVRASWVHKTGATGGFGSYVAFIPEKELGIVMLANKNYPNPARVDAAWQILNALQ
In the case of `O=C(c1ccc(Cl)nc1)N1CCN(S(=O)(=O)c2ccc3c(c2)OCCO3)CC1`, the “activity change, negative = inhibition” value is 0.998%. As to `CC(=O)Nc1ccc(S(=O)(=O)Nc2ccc(-c3ccc4nnc(C)n4n3)cc2)cc1`, the “activity change, negative = inhibition” value was 17.8%. For `Cc1cc(NC(=O)C(C)N2C(=O)c3ccccc3S2(=O)=O)no1` (stereo not given), the Potency is 25.1 µM (active). As for `O=C(CSc1nnc(-c2c[nH]c3ccccc23)n1-c1ccc(F)cc1)NCc1ccco1`, the “activity change, negative = inhibition” value is -43%. Same read-out and setting: with `CCCNS(=O)(=O)c1ccc(CCC(=O)N2CCCC2)cc1` the figure was -3.42%; with `COc1ccccc1C(CNC(=O)c1cccc(S(=O)(=O)Nc2ccc(F)cc2)c1)N(C)C` (stereo not given), -2.62%; with `O=S(=O)(c1ccc(Cl)s1)N1CCC2(CC1)OCCO2`, 2.59%. As to `CC[C@]12c3[nH]c4ccc(Cl)cc4c3CCN1C(=O)[C@@H](CC(=O)NCCN1CCOCC1)C[C@@H]2C(=O)N1CCN(C(=O)C2CC2)CC1`, the “activity change, negative = inhibition” value was 252%.

`Cc1ccc(CNC(=O)CCNS(=O)(=O)c2cccc3nonc23)cc1`: the “activity change, negative = inhibition” value is -10.5%.

For `O=C(O)c1ccc(/C=C2\SC(=S)N(NC(=O)c3ccc(Br)cc3)C2=O)cc1`, the “activity change, negative = inhibition” value was -30.6%. For the compound `Cc1ccc(NC(=O)CC2S/C(=N/N=C3\CCCc4ccccc43)NC2=O)cc1` (stereo not given), the Potency is 3.16 µM (active). Regarding `Cn1cccc1/C=C1\SC(=S)N(NC(=O)c2ccc(Cl)cc2)C1=O`, the “activity change, negative = inhibition” value is -37.8%. Still for that read-out and setting: under `COc1ccc(CC(=O)N[C@@H]2c3cc(OC)c(OC)cc3C[C@H]2OCc2ccccc2)cc1` stands 142%. Still for that read-out and setting: with `Cc1ccc(NC(=O)c2cccc(S(=O)(=O)N3CCCc4ccccc43)c2)nc1` the figure was -11.9%. With `CN(C)Cc1c(O)ccc2c(=O)c(-c3ccccc3Cl)coc12`, the “activity change, negative = inhibition” value was -14.4%. On the same count and under the same terms, with `CCOC(=O)C1CCCN(C(=O)CSc2nnc3nc(C)cc(C)n23)C1` (stereo not given) the figure was 122%; with `Clc1ccc(Cl)c(Oc2ccc(Oc3nc(Cl)ccc3Cl)cc2)n1`, -11%. On the same count and under the same terms, with `CC(C)CCN1C(=O)c2ccc(C(=O)Nc3cccc(S(N)(=O)=O)c3)cc2C1=O` the figure was -39.5%; with `CN(C)S(=O)(=O)c1ccc(NC(=O)COC(=O)c2n[nH]c3ccccc23)cc1`, -36.1%; with `Cc1cc2ccccn2c1C(=O)c1cccc(F)c1`, -22.5%. Regarding `CCCCN(C(=O)C1CCC1)c1c(N)n(Cc2ccccc2)c(=O)[nH]c1=O`, the “activity change, negative = inhibition” value was -7.77%. On the same count and under the same terms, with `COC(=O)C1=C(Nc2ccc(C)cc2)C=C(C)C(C(=O)OC)C1c1ccc(F)cc1` (stereo not given) the figure was -25.5%; with `CCC(C)NC(=O)c1ccccc1NC(=O)c1ccccc1N(C)S(C)(=O)=O` (stereo not given), -6.03%; with `Cc1cc(=O)[nH]c(SCc2cc(Cl)ccc2OC(F)F)n1`, -25.2%. `CCOc1c2ccc(C(=O)NCc3ccc4c(c3)OCO4)cc2nn1C`: the Potency was 0.316 µM (active). On to `COc1ccc(-c2nc(CCNC(=O)c3ccc(Br)o3)cs2)cc1`, for which the Potency was 44.7 µM (active).

As to `Cc1ccc(C(=O)NNC(=O)CSc2nnc3ccccn23)cc1`, the “activity change, negative = inhibition” value was -13.5%. Still for that read-out and setting: under `COc1ccc(C(=O)NCC2CCCN2S(=O)(=O)c2cccs2)cc1OC` (stereo not given) stands 2.01%. As for `CCn1c(SCC(=O)Nc2ccc(OC)c(OC)c2)nnc1-c1c[nH]c2ccccc12`, the Potency was 0.631 µM (active). `Cc1ccc(S(=O)(=O)N(Cc2ccccc2)c2ccccn2)cc1[N+](=O)[O-]`: the “activity change, negative = inhibition” value was -57.8%.

Take `COC(=O)CCC(=O)N1CCCC(CO)(Cc2ccccc2)C1` (stereo not given): the “activity change, negative = inhibition” value was -7.35%. In the case of `CC(C)n1c(=O)c(C=Nc2ccc(Br)cc2)c(O)n(Cc2ccco2)c1=O`, the Potency was 14.1 µM (active). For `O=C(Nc1ccc(S(=O)(=O)N2CCc3ccccc3C2)cc1)c1ccccc1`, the “activity change, negative = inhibition” value was -26.2%. For `COc1ccc(NC(=O)C(=O)NCC(c2ccco2)N2CCc3ccccc3C2)cc1` (stereo not given), the Potency was 28.2 µM (active).

As for `CC1CN(c2nc(-c3ccccc3)nnc2-c2ccccc2)CC(C)O1` (stereo not given), the “activity change, negative = inhibition” value is 23.1%.

Consider `CC(=O)C1C(c2ccc(Cl)cc2)NC(=O)NC1(O)C(F)(F)F` (stereo not given), for which the Potency was 44.7 µM (active).

For `Cc1ccc2c(c1)C(c1ccccc1)N(C(=O)c1ccc(F)cc1)CC(=O)N2` (stereo not given), the “activity change, negative = inhibition” value was -22.1%. The same measure, in the same setting: with `COC(=O)CSc1snnc1-c1ccc(Cl)c(Cl)c1` the figure was -0.324%; with `CSc1ccc(CCNC(=O)CS(=O)(=O)Cc2nc(-c3ccccc3F)oc2C)cc1`, 21.8%.

On to `O=C(c1cc2cc(Br)cc(Br)c2oc1=O)N1CCOCC1`, for which the “activity change, negative = inhibition” value is -18.2%.

On to `CCOC(=O)/C(=N\Nc1cc(Cl)ccc1Cl)N1CCN(C)CC1`, for which the “activity change, negative = inhibition” value is 142%.

As to `Cc1nc(Cl)c2oc3ccccc3c2n1`, the Potency is 0.158 µM (active). As for `Cc1cc(C(=O)COC(=O)C2CC2)c(C)n1-c1ccc(F)cc1`, the activity change, negative = inhibition was -17.5% [at 11.4 µM]. Same read-out and setting: with `COc1cccc(CNC(=O)C2CCN(S(=O)(=O)c3cccc4cccnc34)CC2)c1` the figure was -3.22%. On to `Cc1ccc(Cc2cnc(N)s2)o1`, for which the “activity change, negative = inhibition” value was -19.5%.

In the case of `N#CCC(=O)Nc1ccc(C(=O)OCC(=O)Nc2sc3c(c2C#N)CCCC3)cc1`, the Potency was 14.1 µM (active). The same measure, in the same setting: under `CSc1ccc(S(=O)(=O)Nc2cccc(F)c2)cc1` stands 0.251 µM (active).

Regarding `O=[N+]([O-])c1ccc(N2CCN(S(=O)(=O)c3ccccc3)CC2)cc1N1CCc2ccccc2C1`, the “activity change, negative = inhibition” value is -9.35%. The same measure, in the same setting: with `Cc1cccc(C)c1NC(=O)CS(=O)CC(=O)N1CCN(c2ccccc2)CC1` (stereo not given) the figure was 8.61%. On to `Cc1ccc(-c2csc3nnc(SCC(=O)NCc4ccco4)n23)cc1`, for which the Potency was 0.316 µM (active).

Consider `Nc1cc(C(F)(F)F)ccc1N1CCOCC1`, for which the “activity change, negative = inhibition” value was -6.49%. The same measure, in the same setting: with `Cn1c(=O)c2c(nc(NCCNC(=O)c3ccco3)n2Cc2ccccc2F)n(C)c1=O` the figure was -7.23%. The same measure, in the same setting: under `CCC(C(=O)Nc1ncccn1)(C(F)(F)F)C(F)(F)F` stands -12.8%.

As to `Cc1ccccc1Cn1nc(C)c(NC(=O)C(F)(F)F)c1C`, the “activity change, negative = inhibition” value is 2.13%. The same measure, in the same setting: with `Cc1ccccc1C(=O)O` the figure was -15.1%.

`CC(NC(=O)COC(=O)c1cc(=O)[nH]c2ccccc12)c1ccccc1` (stereo not given): the “activity change, negative = inhibition” value was -10.1%. In the case of `CCn1c2ccccc2c2cc(NC(=O)Nc3ccc([N+](=O)[O-])cc3C)ccc21`, the “activity change, negative = inhibition” value is -19.7%.

`Cc1cc(NC(=O)CS(=O)(=O)c2cn(C)c3ccccc23)no1`: the Potency was 10 µM (active). On to `CCCC(CNC(=O)COC(=O)C1=NNC(=O)CC1)c1ccc(Cl)cc1Cl` (stereo not given), for which the “activity change, negative = inhibition” value was 71.9%. Same read-out and setting: with `Cc1ccccc1Nc1nnc(SCC(=O)c2cc3ccccc3o2)s1` the figure was -49.2%; with `Cn1c(O)c(C=Nc2ccc3c(c2)CCC3)c(=O)n(C)c1=O`, -16.7%; with `COc1ccc(C2CC(c3ccc(C)cc3)Nc3ncnn32)cc1` (stereo not given), 43.2%. Still for that read-out and setting: with `CCOC(=O)N1CCN(Cc2oc(CO)cc(=O)c2O)CC1` the figure was -9.1%.

As for `O=C1CCC(=O)N(c2ccccc2)N1`, the “activity change, negative = inhibition” value was 0.2%. The same measure, in the same setting: under `Cc1nn(C)c(Cl)c1CN1CCC(Oc2ccc(C(=O)N3CCCC3)cc2)CC1` stands 35.1%.
